# From PubChem BioAssay
# Where “and” joins values, the source holds several entries; their conditions need not be identical. Equal entries are not always repeated. Calls of active or inactive are those of the source. Unless noted, the rule behind the calls is not given here.
# Legend:
# [1] = target: 6-phosphogluconate dehydrogenase, decarboxylating (Homo sapiens) (UniProt P52209); assay: 6PGD enzyme inhibitors, primary screen, biochemical, human, recombinant enzyme, NADPH absorbance (AID 1159550;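 active = at least 20% inhibition of 6-phosphogluconate dehydrogenase activity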); conditions: recombinant 6PGD, NADPH absorbance 341 nm; at 10 µM; stronger effect = higher value
# Chain of 6-phosphogluconate dehydrogenase, decarboxylating (Homo sapiens) (P52209 whole entry, looked up): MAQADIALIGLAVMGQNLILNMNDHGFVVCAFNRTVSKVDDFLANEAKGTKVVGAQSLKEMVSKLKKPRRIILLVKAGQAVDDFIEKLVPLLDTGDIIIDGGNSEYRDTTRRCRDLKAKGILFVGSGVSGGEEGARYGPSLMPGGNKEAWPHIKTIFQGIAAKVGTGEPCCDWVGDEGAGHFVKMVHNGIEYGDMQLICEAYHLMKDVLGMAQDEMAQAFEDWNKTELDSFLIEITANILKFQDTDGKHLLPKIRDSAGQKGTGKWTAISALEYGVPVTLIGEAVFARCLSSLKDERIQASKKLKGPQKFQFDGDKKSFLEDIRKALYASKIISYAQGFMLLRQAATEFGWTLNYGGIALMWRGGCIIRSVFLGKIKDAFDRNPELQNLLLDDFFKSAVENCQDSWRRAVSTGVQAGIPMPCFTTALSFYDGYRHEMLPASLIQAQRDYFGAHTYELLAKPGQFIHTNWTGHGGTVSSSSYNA
# [2] = differential killing of epithelial or mesenchymal cells, primary screen, imaging, PC-3E GFP, TEM4-18 mCherry, co-culture (AID 1345086;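 active = compounds killing one labelled cell type while sparing the other, by normalised counts and ratio limits, not self-fluorescent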;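 for all read-outs here: cells exposed to compound for 72 h before imaging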;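 for red/green cell ratio (normalised): normalised mesenchymal count divided by normalised epithelial count so high means epithelial killing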); conditions: imaging cell counts, at 1 µM; for red/green cell ratio (normalised): actives lie on both sides
# [3] = system: Aerobactin synthetase IucA (Klebsiella pneumoniae hvKP1); assay: Biochemical IucA enzyme inhibition primary screen of the Spectrum library (AID 1346200); conditions: malachite green pyrophosphate, A620, at 8 µM, stronger effect = lower value;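 note: 100% = wells without compound and 0% = wells lacking enzyme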
# [4] = sensitizers of A549 cells to miR-34 induction, primary screen, imaging, A549 dox-inducible miR-34, nuclei and caspase counts (AID 1347080;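 active = compounds whose cell count with miR-34 switched on is under 0.7 times the count with it off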); conditions: A549 miR-34 inducible, Hoechst nuclei count, 48 h
# [5] = target: NAD(+) hydrolase SARM1 (Homo sapiens) (UniProt Q6SZW1); assay: SARM1 TIR NADase inhibitors, cell lysate, NAD-Glo luminescence (AID 1508614;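 active = compound whose remaining NAD level is above about 45 nM, limit read from the data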;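 note: higher remaining NAD means stronger inhibition of SARM1 NADase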); conditions: SAM-TIR HEK293T lysate NADase, at 1 µM, stronger effect = higher value
# Chain of NAD(+) hydrolase SARM1 (Homo sapiens) (Q6SZW1 whole entry, looked up): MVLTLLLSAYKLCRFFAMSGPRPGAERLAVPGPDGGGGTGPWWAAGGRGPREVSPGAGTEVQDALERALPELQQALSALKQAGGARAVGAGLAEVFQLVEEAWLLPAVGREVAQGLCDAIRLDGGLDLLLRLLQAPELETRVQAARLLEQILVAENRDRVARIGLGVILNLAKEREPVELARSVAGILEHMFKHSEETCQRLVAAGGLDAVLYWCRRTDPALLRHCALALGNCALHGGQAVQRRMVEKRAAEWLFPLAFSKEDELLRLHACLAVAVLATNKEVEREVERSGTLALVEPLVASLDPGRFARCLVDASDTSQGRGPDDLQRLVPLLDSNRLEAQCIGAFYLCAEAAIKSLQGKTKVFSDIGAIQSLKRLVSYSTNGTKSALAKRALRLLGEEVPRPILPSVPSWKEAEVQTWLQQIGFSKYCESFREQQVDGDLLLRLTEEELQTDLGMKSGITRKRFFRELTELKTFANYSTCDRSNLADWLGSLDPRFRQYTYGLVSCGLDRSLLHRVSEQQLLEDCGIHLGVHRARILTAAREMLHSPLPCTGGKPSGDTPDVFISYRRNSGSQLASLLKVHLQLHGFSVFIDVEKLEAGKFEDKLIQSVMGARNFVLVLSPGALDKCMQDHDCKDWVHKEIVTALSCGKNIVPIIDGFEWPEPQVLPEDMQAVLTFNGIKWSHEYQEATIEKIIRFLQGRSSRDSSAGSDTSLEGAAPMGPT
# [6] = polyglutamine-triggered caspase-3 activation inhibitors, cell-based (AID 1583); conditions: polyglutamine-induced caspase-3 activation, cell assay; stronger effect = higher value;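 tested at 10 µM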
# [7] = suppressors of polyQ aggregation in yeast, 75Q-TubU reporter (AID 1593); conditions: Yeast 75Q polyglutamine aggregation reporter
# [8] = inhibitors of mitochondrial cytochrome c release, biochemical, purified mitochondria (AID 1603); conditions: stronger effect = lower value;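 note: mouse liver mitochondria challenged with calcium chloride; signal normalized to the plate average as 100%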
# [9] = hESC survival regulators, cell-based (AID 493140); conditions: human embryonic stem cell survival screen; stronger effect = higher value;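 note: cells exposed to compounds for four days before counting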
# [10] = liver-stage malaria parasite growth inhibition, primary screen, cell-based, HepG2, luciferase luminescence, HepG2 viability (AID 624349; in the data active = parasite load remaining mostly below about 12%, no sharp cut-off; inactive = mostly above about 10%;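 note: 100% = mean of DMSO negative control wells on the same plate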); conditions: P. berghei liver stage in HepG2, luciferase luminescence, concentration not given here; parasite load remaining: stronger effect = lower value; viability: measured here: HepG2 viability without parasites
# [11] = target: Mitogen-activated protein kinase 7 (Homo sapiens) (UniProt Q13164); assay: ERK5 transactivation activators in reporter cells, primary screen, cell-based, HTS (AID 1508626;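 active = luciferase signal above three times the same-plate solvent-only control wells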;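 note: luciferase driven by Gal4-ERK5 fusion binding five Gal4 sites before minimal TATA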); conditions: HeLa Gal4-ERK5 transactivation, 18 h, at 5 µM, stronger effect = higher value
# Chain of Mitogen-activated protein kinase 7 (Homo sapiens) (Q13164 whole entry, looked up, the tested form may be a part): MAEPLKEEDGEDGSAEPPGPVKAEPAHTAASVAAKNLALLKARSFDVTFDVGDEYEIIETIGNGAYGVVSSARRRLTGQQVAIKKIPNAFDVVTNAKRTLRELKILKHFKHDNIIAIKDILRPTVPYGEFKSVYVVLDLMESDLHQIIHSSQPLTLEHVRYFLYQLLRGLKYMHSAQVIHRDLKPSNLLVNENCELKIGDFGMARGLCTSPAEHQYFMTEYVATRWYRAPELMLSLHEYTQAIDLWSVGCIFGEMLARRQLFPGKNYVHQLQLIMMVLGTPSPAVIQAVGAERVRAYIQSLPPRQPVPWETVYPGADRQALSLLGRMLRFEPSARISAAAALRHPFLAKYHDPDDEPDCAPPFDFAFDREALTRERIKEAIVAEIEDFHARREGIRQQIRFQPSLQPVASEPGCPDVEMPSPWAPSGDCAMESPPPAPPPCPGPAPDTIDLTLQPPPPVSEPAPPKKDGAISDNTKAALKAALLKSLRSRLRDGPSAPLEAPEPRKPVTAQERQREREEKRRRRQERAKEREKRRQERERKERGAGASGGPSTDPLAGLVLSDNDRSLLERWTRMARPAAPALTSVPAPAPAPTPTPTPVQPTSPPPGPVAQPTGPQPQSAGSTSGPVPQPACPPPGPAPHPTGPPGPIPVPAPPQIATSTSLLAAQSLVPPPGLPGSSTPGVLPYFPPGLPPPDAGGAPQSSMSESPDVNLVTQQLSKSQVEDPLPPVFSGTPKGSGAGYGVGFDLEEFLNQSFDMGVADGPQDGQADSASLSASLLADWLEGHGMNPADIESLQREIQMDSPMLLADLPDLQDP
# [12] = survival rescue of mitochondrial mutant cells in low glucose, primary screen, MELAS cybrids, Rieske KO mouse fibroblasts, CellTiter-Glo (AID 1508586;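 active = mean z-score across replicates of 1.96 or higher in either the MELAS or the Rieske mutant cell line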;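 note: z relative to plate mean and SD of compound and empty wells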)
# [13] = measured here: epithelial PC-3E GFP cell survival
# [14] = measured here: mesenchymal TEM4-18 mCherry cell survival
# [15] = measured here: relative caspase fold change +Dox/-Dox
# [16] = measured here: total cells with miR-34 induction, stronger effect = lower value
# [17] = measured here: total cells without miR-34 induction
# [18] = stronger effect = lower value, cell number ratio, induced over uninduced
# [19] = MELAS cybrid survival, CellTiter-Glo 48 h, stronger effect = higher value
# [20] = Rieske KO mouse fibroblast survival, CellTiter-Glo 72 h
SMILES,inhibition [1],red/green cell ratio (normalised) [2],"normalised cell number [2, 13]","normalised cell number [2, 14]",activity remaining [3],fold change ([4]; stronger effect = lower value),"fold change [4, 15]","cell count [4, 16]","cell count [4, 17]",remaining NAD [5],inhibition [6] [%],score [7],cytochrome c release ratio [8],survival [9],parasite load remaining [10],viability [10],"fold change [4, 18]",luciferase signal [11],"z-score [12, 19]","z-score [12, 20]"
O=C1C(Cl)=C(Cl)C(=O)C(Cl)=C1Cl,3.96% (inactive),1.04 (inactive),1,1.04,100% (inactive),,,,,,,,,,,,,,,
CCOP(=S)(OCC)Oc1nc(Cl)c(Cl)cc1Cl,-10.3% (inactive),0.91 (inactive),0.9,0.82,79.3% (inactive),0.887 (inactive),1.26,8030,9060,10 nM (inactive),,,,,,,,,,
CC1=NCCc2c1[nH]c1cc(O)ccc21,-14.9% (inactive),0.98 (inactive),1.01,0.99,98.9% (inactive),,1.99,8870,10500,,-45.7,0.81,0.72,17.3 (inactive),47.1% (inactive) and 63.7% (inactive) and 58.9% (inactive),102% and 67.4% and 76.2%,0.845 (inactive),64 AU (inactive),,
O=C1C=C2C=C[C@@H]3C[C@@]2(O1)[C@H]1CCCCN31,6.02% (inactive),0.9 (inactive),1.21,1.09,109% (inactive),,,,,10 nM (inactive),,,,,73.8% (inactive),90.5%,,92 AU (inactive),,
CC1=C(O)C(=O)C=C2C1=CC=C1[C@@]2(C)CC[C@@]2(C)[C@@H]3C[C@](C)(C(=O)O)CC[C@]3(C)CC[C@]12C,-29.5% (inactive),0.62 (inactive),0.09,0.05,122% (inactive),0.911 (inactive),1.02,948,1040,,,,,,,,,360 AU (inactive),,
NC(N)=NOCC[C@H](N)C(=O)O,12.8% (inactive),1.04 (inactive),0.91,0.95,113% (inactive),1.01 (inactive),1.39 and 1.69,9120 and 8920,8990 and 10800,,10.5,1.23,1.27,,114% (inactive) and 105% (inactive),112% and 68.7%,0.827 (inactive),84 AU (inactive),,
COc1cc(OC)c(OC)cc1C=O,-2.13% (inactive),1.04 (inactive),1.13,1.18,109% (inactive),0.932 (inactive),0.878,9380,10100,,,,,,70.8% (inactive),91.7%,,156 AU (inactive),-0.272 (inactive),0.673
COc1ccc2c(c1O)-c1c(OC)c(OC)cc3c1[C@H](C2)N(C)CC3,3.42% (inactive),1.1 (inactive),0.99,1.09,116% (inactive),0.862 (inactive),1.06,9380,10900,,,,,5.58 (inactive),125% (inactive) and 105% (inactive) and 60.3% (inactive),106% and 65% and 79.8%,,72 AU (inactive),,
COC1=C[C@@H]2[C@@H]3Cc4ccc(OC)c(O)c4[C@]2(CCN3C)CC1=O,2.36% (inactive),0.75 (inactive),1.39,1.03,94.1% (inactive),,,,,,,,,,,,,72 AU (inactive),,
COc1ccc2c(c1)[nH]c1c(C)nccc12,-2.64% (inactive),0.67 (inactive),0.9,0.6,104% (inactive),0.845 (inactive) and 0.909 (inactive) and 0.923 (inactive),1.49 and 0.507 and 1.16,4630 and 5110 and 4130,5480 and 5630 and 4470,,,,,4.58 (inactive),,76.6% and 67.9% and 85.5%,,124 AU (inactive),0.384 (inactive),1.34
CN[C@@H](C)[C@@H](O)c1ccccc1,2.73% (inactive),1.05 (inactive),1.12,1.18,98.2% (inactive),0.905 (inactive),3.17,11300,12500,,11.2,1.57,0.84,,106% (inactive) and 61.4% (inactive),73.1% and 87.5%,,36 AU (inactive),,
